# From publication PMC13494018
# Values without a mark were called inactive. The rule behind the calls is not given here.
# Biological target: CD276, Q5ZPR3
# Sequence (Q5ZPR3 whole entry): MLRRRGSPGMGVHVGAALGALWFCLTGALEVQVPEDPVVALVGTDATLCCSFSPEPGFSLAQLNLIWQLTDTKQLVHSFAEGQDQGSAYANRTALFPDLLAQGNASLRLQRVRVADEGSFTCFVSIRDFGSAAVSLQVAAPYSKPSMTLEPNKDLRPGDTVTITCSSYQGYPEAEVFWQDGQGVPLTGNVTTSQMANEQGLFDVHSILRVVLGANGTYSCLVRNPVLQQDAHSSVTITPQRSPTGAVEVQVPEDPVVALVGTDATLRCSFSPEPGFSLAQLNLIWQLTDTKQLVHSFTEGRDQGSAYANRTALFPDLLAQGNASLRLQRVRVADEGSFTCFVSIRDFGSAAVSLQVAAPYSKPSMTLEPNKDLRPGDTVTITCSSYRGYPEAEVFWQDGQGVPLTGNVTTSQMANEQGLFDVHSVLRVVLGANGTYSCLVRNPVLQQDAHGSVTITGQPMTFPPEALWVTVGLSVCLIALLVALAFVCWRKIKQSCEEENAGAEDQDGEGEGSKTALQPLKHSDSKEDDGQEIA
row,Binder,binding in a display sort
1,design_615_ab801fab-270b-4f6a-b2b5-83c165df418c_1097_dldesign_0_cycle1_af2pred (protein) SEAMKTAGAKILTATAASLERQLAEARANPGELRPRAAALAQLAAQLAESAKAIGDEETAARLAAISAEAAALAA,not found
2,design_615_ab801fab-270b-4f6a-b2b5-83c165df418c_1027_dldesign_0_cycle1_af2pred (protein) KEALEKAKKEAEKILKEAAEKVSPEVAKYVEEAAKQPTIEEMIHKVLLAAAKAGQVNLEDGKILLEAAEKIAAIYKKAKEE,not found
3,design_615_ab801fab-270b-4f6a-b2b5-83c165df418c_671_dldesign_0_cycle1_af2pred (protein) SPDAVAARGYLAMLRAAVAELERAAEELARDPEKAAEARALVERARALLAEAEALLADPAQAAAAAAAARAALEEVLEFIRRARELAA,not found
4,design_615_ab801fab-270b-4f6a-b2b5-83c165df418c_1266_dldesign_0_cycle1_af2pred (protein) AAALEEAKAQLKKLAEELLEKSKEAAKLGSDAAIAVTSKYVAKGSALLVQYPEVSSEPLVEAVKEASKLIKEA,not found
5,design_615_ab801fab-270b-4f6a-b2b5-83c165df418c_706_dldesign_0_cycle1_af2pred (protein) ASAARMAEIQAKGEEVAEKAKEKYKELLERLPDPEEALAEARAYLREVGAQYSGAVLGYALSLFESWAEEEL,not found
6,design_615_ab801fab-270b-4f6a-b2b5-83c165df418c_863_dldesign_0_cycle1_af2pred (protein) AQAAEAALRTAEAVVRRAEEAIARGASPEELRALAKLAEVVAESLLAVAKTASPEQAKRLEEAAERARRAAEEARRAAERLEREAA,not found
7,design_615_ab801fab-270b-4f6a-b2b5-83c165df418c_1575_dldesign_0_cycle1_af2pred (protein) GEEEEKKKKEKFEEAAEKVNKGLALASQAALADPKYQPVLAKVVELAKEAEKLKKEGKAEEALKKAEEAYEVAKKALAAVKAA,not found
8,design_615_ab801fab-270b-4f6a-b2b5-83c165df418c_1179_dldesign_0_cycle1_af2pred (protein) SPTEIAGKAVREIQELTEQAIANPETAEQLAAEAKKVAEEAGKKTGEGLAQLLKNVAAQREKEVQAALAA,not found
9,design_615_ab801fab-270b-4f6a-b2b5-83c165df418c_921_dldesign_0_cycle1_af2pred (protein) SAALKAALAALDAAEKAAEAADPEVAAIVRATREAVKKAPDEVAAKAAQMATAIESLAKAGFVASARATARNLLAYVSAAVAAAE,not found
10,design_615_ab801fab-270b-4f6a-b2b5-83c165df418c_1262_dldesign_0_cycle1_af2pred (protein) KEAAEKAAEKKAEEIKKIAEIAGGAVSPEDAAKIKKEAEEKIEELKKFAKESTPEEAEKYGQELVLEFSQSATKVMVAAAKAA,not found
11,design_615_ab801fab-270b-4f6a-b2b5-83c165df418c_1187_dldesign_0_cycle1_af2pred (protein) AAAEEVARRGASALAAGQNLIEMAKAASPEAAAVATAALAQAKALLAQGTPEAAEQAQQVINDAMAQVSKIMIAAA,not found
12,design_615_ab801fab-270b-4f6a-b2b5-83c165df418c_1763_dldesign_0_cycle1_af2pred (protein) EELVERLRLMRDVVAAALAAAGLDADAFAALLEAAAAAAREDPARAVELLARVAERAEELAAKASPLQRGVLRFAVTVARGAAAALA,not found
13,design_615_ab801fab-270b-4f6a-b2b5-83c165df418c_702_dldesign_0_cycle1_af2pred (protein) GEELREKAEKEAKQTLELVEGALEYAKTASPEAAALMEKALEEVKKLIELGKKSDAEEYAKYVEKARKVAFNAIAQATALIAA,not found
14,design_615_ab801fab-270b-4f6a-b2b5-83c165df418c_1174_dldesign_0_cycle1_af2pred (protein) ADEEDLAAAKKRLEDTKKLVEINLTMANQGPLGAKAAIASLNTQIKVLEAAKKAATPAAQPELDKAIAIAKAALAEAKAKAAA,not found
15,design_615_ab801fab-270b-4f6a-b2b5-83c165df418c_776_dldesign_0_cycle1_af2pred (protein) MEEAEEAYREAEEIKRETKAKAEAGTLTAQEAMEALARLEELREKLRELAEEEGEEAEEYYREVNEYAVEVSRIANAVFAAERAA,not found
16,design_615_ab801fab-270b-4f6a-b2b5-83c165df418c_1503_dldesign_0_cycle1_af2pred (protein) AAALAAAQAAAGATALETLEVASKAAKAGSPEVAAEANKLAQQATQLAQQAAQGDLATAKAQLAAIQKLLAQAKELLKK,not found
17,design_615_ab801fab-270b-4f6a-b2b5-83c165df418c_806_dldesign_0_cycle1_af2pred (protein) AAQAQAIEQLEKLIETAKELAKERPEEKEEILGKAHETAGQVLTLIAKGLQDPATAEQALKLAQAKLKEMEKKLKEAKA,not found
18,design_615_ab801fab-270b-4f6a-b2b5-83c165df418c_1064_dldesign_0_cycle1_af2pred (protein) AREQAQQALDFALANAQLIAQRRGEAGKRLAELVQKALEADEEEALKYLEEAIRLAEELAKDPAVAALARAAILALREARRLLE,not found
19,design_615_ab801fab-270b-4f6a-b2b5-83c165df418c_1665_dldesign_0_cycle1_af2pred (protein) MEEEKEKEKYIKELKKAAEEAIKTAKEAAKLDPKAGGALLKYVEASGKQALENAEKGDLETAKNQLEFMKQVLEIAKGTLAALKAA,not found
